# Data from PubChem BioAssay (NCATS).
# Records with an inconclusive call do not appear. Unmarked numbers belong to inactive results. Calls of active or inactive are those of the source. Calls come from the whole dose curve; as a rule, active = well fitted inhibition curve with a large enough effect; inconclusive = small, poorly fitted or top-dose-only effect; inactive = no such curve, though single readings can be large or run the other way.
# Test system: Zika virus NS2B-NS3 protease (linked construct)
# Assay: Primary screen NINDS Rhodamine qHTS for Zika virus inhibitors (AID 1347160); note: nearly all actives have a fitted effect of over 55% in size
# Settings: purified NS2B-NS3 protease, Rhodamine110 substrate fluorescence; series mostly up to 57.1 µM; activity change, negative = inhibition: at the top concentration
# In short: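 In 10 mM Tris-HCl pH 8.0 containing 0.01% Tween 20, linked NS2B-NS3 protease (25 nM final) is exposed to test compounds for 15 min. Cleavage of 1.5 microM Rhodamine110 substrate is tracked by fluorescence over 15 min.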
# % is set by controls: 0 for no effect and ±100 for the full control effect; potency is the fitted concentration of half-maximal effect.
Compound,outcome,"activity change, negative = inhibition",Potency
C/C=C(\C)C(=O)OC1C=C(C)CC(OC(=O)c2ccc(O)cc2)C2C1(C)CCC2(O)C(C)C (stereo not given),inactive [at 33.1 µM],,
O=C1COC2(CCN(S(=O)(=O)c3ccc(-c4ccc5cccnc5c4)cc3)CC2)CN1C1CC1,,45.6%,
CC(C)c1ccccc1OC(=O)NCCc1ccc2ccccc2c1,inactive,,
CN(C)CC#CCCC(=O)C(O)(c1ccccc1)C1CCC1 (stereo not given),,28.9%,
COc1cc(CCC2=NN=C(NC(=O)c3ccc(N4C[C@@H](C)N[C@@H](C)C4)cc3)C2)cc(OC)c1,,76.1%,
CC(=O)NC(C)c1cnc(-c2cnc(Oc3ccc(OC(C)C)cc3)s2)s1 (stereo not given),,8.89%,
C#CCOc1ccc2c(c1)c(-c1ccc(C(C)C)cc1)nc(=O)n2C(C)C,,-12.3%,
O=C(Nc1cc(C(F)(F)F)ccc1N1CCCCC1)c1ccncc1,,-5.71%,
CC1CCC/C=C/C(=O)c2c(O)cc(O)cc2CC(=O)O1 (stereo not given),,-16.6%,
CCC/C=C/C=C/C1CC(O)C2(O)C(=O)OCC12 (stereo not given),,,20 µM (active)
CN(C)CC1CCn2c(c(C3=C(c4cn(C)c5ccccc45)C(=O)NC3=O)c3ccccc32)C1 (stereo not given),,118%,
C=C1CC[C@@H]2[C@](C)(CO)[C@H](O)CC[C@@]2(C)[C@@H]1/C=C/C1=CCOC1=O,inactive [at 33.1 µM],,
C=C1C(=O)OC2/C=C(\C)CC/C=C(\C=O)C(OC)C(OC(=O)C(C)CC)C12 (stereo not given),,-23.6% [at 33.1 µM],
COc1cc(C(=O)NC(=S)Nc2cccc(NC(=O)c3ccccc3)c2)cc(OC)c1OC,,32.1%,
C/C=C(\C)C(=O)OC1C[C@@]2(COC(C)=O)O[C@H]2/C=C\[C@@]2(C)O[C@@H]2[C@H]2OC(=O)C(COC(C)=O)=C12 (stereo not given in full),,-6.19% [at 33.1 µM],
